Sampled rows, rich in hits. Any-hit rate of the full collection: about 11%.
NPR1 antag: Natriuretic polypeptide receptor (hNpr1) antagonism - Primary qHTS; HEK293 hNpr1 GloSensor cGMP, ANP-stimulated luminescence; Potency, µM (series often up to 46.3 µM), without a hit: at the highest dose activity change, negative = inhibition, actives largely listed as inhibitors; hit rate 1.6% among 76,000; Atrial natriuretic peptide receptor 1 (Homo sapiens), P16066; calls by dose curve; note: nearly all actives have a fitted effect of over 60% in size
Target sequence (P16066 whole entry, looked up): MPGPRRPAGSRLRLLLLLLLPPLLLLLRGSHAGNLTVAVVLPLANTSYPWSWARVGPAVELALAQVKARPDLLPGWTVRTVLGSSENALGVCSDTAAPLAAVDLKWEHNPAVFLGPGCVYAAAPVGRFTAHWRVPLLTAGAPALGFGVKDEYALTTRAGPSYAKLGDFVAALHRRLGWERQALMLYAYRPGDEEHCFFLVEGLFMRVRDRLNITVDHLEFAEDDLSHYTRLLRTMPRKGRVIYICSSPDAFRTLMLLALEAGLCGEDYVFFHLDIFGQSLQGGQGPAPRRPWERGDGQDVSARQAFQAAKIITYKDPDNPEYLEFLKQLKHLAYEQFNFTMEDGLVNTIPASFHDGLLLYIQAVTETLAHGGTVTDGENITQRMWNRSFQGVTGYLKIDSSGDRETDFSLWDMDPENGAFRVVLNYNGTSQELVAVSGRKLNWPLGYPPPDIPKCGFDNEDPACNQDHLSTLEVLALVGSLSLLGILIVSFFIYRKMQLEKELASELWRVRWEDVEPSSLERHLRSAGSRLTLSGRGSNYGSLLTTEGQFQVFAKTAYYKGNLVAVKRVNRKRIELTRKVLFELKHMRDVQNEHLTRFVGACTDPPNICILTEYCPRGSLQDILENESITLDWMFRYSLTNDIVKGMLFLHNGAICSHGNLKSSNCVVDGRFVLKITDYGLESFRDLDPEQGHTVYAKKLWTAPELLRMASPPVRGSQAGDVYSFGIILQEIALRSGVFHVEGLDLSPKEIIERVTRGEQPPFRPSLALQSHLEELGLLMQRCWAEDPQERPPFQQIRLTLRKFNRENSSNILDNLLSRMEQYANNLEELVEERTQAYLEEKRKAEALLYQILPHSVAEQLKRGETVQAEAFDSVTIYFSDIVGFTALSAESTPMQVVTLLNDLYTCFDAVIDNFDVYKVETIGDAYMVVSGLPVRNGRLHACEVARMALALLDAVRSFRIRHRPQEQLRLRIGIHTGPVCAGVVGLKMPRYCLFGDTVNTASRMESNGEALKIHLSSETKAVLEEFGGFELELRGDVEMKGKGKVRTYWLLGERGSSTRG
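HEK293 cells stably expressing human Npr1 and cGMP GloSensor pGS-40F, loaded 2 h with 2% GloSensor reagent, given compound 30 min at room temperature. Luminescence read before and 20 min after 0.1 nM hNppA.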
FLuc inh: Firefly luciferase inhibition profiling of diverse chemical library using quantitative high-throughput screening. purified P. pyralis luciferase, luminescence, biochemical. Potency, µM (top dose mostly 115 µM), most hits filed as inhibitors. hit rate 2.5% among 76,000. AID 1347043, 2019; note: nearly all actives have a fitted effect of over 65% in size
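Purified P. pyralis luciferase (10nM final) in 50mM Tris acetate pH 7.5, 10mM Mg acetate, 0.01% Tween-20, 0.05% BSA with 10uM D-luciferin and 10uM ATP. Compounds titrated qHTS. Luminescence imaged on CCD.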
3T3 cytotox: Cytotoxic Profiling in NIH 3T3 Cell Line of Diverse Libraries Using Quantitative High-Throughput Screening; NIH 3T3 viability, CellTiter-Glo ATP luminescence, 48-72 h; Potency, µM (highest dose often 96.7 µM), without a hit: at the top dose activity change, negative = cytotoxicity, actives largely listed as inhibitors; hit rate 4.3% among 94,000; note: nearly all actives have a fitted effect of over 55% in size
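Cytotoxicity was measured by CellTiter-Glo ATP luminescence after 48 or 72 h compound exposure at 37 °C. Mouse NIH 3T3 fibroblasts were seeded at 400 cells/well and dosed by 23 nL pin transfer.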
HEK cytotox: Cytotoxic Profiling in HEK 293 Cell Line of Diverse Libraries Using Quantitative High-Throughput Screening. HEK 293 viability, ATP luminescence (CellTiter-Glo), 48-72 h. Potency, µM (highest dose often 115 µM), for the others: top-dose activity change, negative = cytotoxicity, usual class: inhibitors. AID 1345083, 2018. hit rate 6.6% among 94,000; note: nearly all actives have a fitted effect of over 60% in size
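250 HEK 293 cells/well; compound by pintool; incubated 48 or 72 hr at 37 degree Celsius; CellTiter-Glo added, 10 min RT, luminescence imaged.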
Starred values were filed as active, the others as inactive; i = inactive; u = inconclusive; x = not tested or not shown; [ ] = another dose, or the depositor's remark. Unless noted, calls come from the whole dose curve; as a rule, active = well fitted curve in the direction sought with a large enough effect; inconclusive = small, poorly fitted or top-dose-only effect, or another doubt; inactive = no such curve, though single readings can be large; an effect the other way counts as inactive or inconclusive. % is set by controls: 0 for no effect and ±100 for the full control effect; potency is the fitted concentration of half-maximal effect.

SMILES	NPR1 antag	FLuc inh	3T3 cytotox	HEK cytotox
Cc1cn2nc(C(=O)N3CCC(NC(=O)c4cccc(N(C)C)c4)CC3)cc2c(=O)[nH]1	0%	35µM*	-20%	-12%
CCOc1ccc2c(n1)CCN(C(=O)c1ccc(C(C)C)cc1)C2	-3%	32µM*	u	u
N#Cc1cccc(NC(=O)O[C@@H]2CO[C@H]3[C@@H]2OC[C@@H]3n2nnnc2SC2CCCC2)c1	5%	i	4%	3%
CCn1ccc(C(=O)N2CC=C([C@H]3[C@@H](OC)C(=O)N3Cc3ccc(OC)cc3)CC2)n1	x	x	-34%	-29%
Cc1nnc(-c2cc(-c3ccccc3Oc3ccccc3)ccn2)n1C	4%[70.6 µM]	i	u	89µM*
CC(C)=CCC1(CO)CCCN(Cc2csc(C)n2)C1 (stereo not drawn)	2%	i	-4%	u
Cc1nn(Cc2ccccc2)c(C)c1[C@@H]1C=C[C@@H](NC(=O)c2ccc(F)c(Cl)c2)C1	u	i	u	28µM*
COc1cccc([S+](=O)([O-])N2CCC3(C2)NC(=O)c2ccccc2CO3)c1 (stereo not drawn)	0%	i	-27%	u
CC(=O)Oc1c(-c2ccc(NC(=O)c3ccco3)cc2)c(-c2cccc(C)c2)nn1-c1ccc(F)cc1	-26%	u	u	u
CCNC(=O)N1CCCCCCNC(=O)[C@@H]2C[C@@H](c3nc(Cc4ccccc4)no3)C[C@@H]21	2%	i	-5%	i
Cc1noc(C)c1[S+](=O)([O-])N1CCn2c(nn(-c3cccc(Cl)c3)c2=O)C1	x	x	-16%	-27%
CCN1CCN(CCCNC(=O)CC2CCN(c3ccnc(NC)n3)CC2)CC1	-1%	i	-14%	-27%
COc1ccccc1-c1cccc(CN2CCCC(C(=O)N3CCN(c4ncccn4)CC3)C2)c1 (stereo not drawn)	x	x	u	16µM*
CC(=O)N1CCN(C(=O)c2nc3sccn3c2-c2cccnc2)CC1	x	x	-11%	4%
O=C(NCC(F)(F)F)c1cc(-c2cccc(C(F)(F)F)c2)c2cccn2n1	x	x	u	35µM*
COc1ccc(OC)c(NC(=O)c2cccc3c2CCN3C(=O)c2ccc(F)cc2)c1	-12%	i	-24%	u
CCc1cccc2c(C(CC(=O)NCCc3ccccc3)c3cccc4c3OCO4)c[nH]c12 (stereo not drawn)	-20%	u	18µM*	18µM*
COc1cc(OC)cc(C(=O)N2CCC(c3n[nH]c(=O)n3-c3ccc(C)cc3)CC2)c1	13%	i	25µM*	2%
COC(=O)C1=C(C)N=C2SC=C(CC(=O)NCCc3ccccc3)N2C1c1cccc(OC)c1 (stereo not drawn)	-16%	i	u	45µM*
COc1ccc(CC(=O)NC2CCN(c3nccc(Nc4ccc(OC)cc4)n3)CC2)cc1	x	x	35µM*	40µM*
COc1ccc(C(=O)N2CCC3(CC2)N=C(c2ccccc2)NO3)cc1F	-8%	i	-14%	-7%
Cc1cc(C)n2ncc(CN3CCCC3c3nc(-c4ccncc4)no3)c2n1 (stereo not drawn)	2%	i	2%	1%
COC(=O)CNC(=O)C1CCN(c2nccc(Nc3ccccc3Cl)n2)CC1	x	x	-20%	-18%
COc1ccc(-c2cnc3[nH]cc(CC(=O)Nc4ccc(F)c(Cl)c4)c3c2)cc1	-23%[70.6 µM]	i	32µM*	u
C=CCn1cc2c3c(cccc31)[C@H](CC(C)C)N[C@H](C(=O)NCCN(C)C)C2	2%[70.6 µM]	i	35µM*	35µM*
SMILES	NPR1 antag	FLuc inh	3T3 cytotox	HEK cytotox
CCc1ccc(N2CC(c3noc(-c4ccc(OC)nc4OC)n3)CC2=O)cc1 (stereo not drawn)	-20%	i	u	45µM*
COc1ccc(-c2cc(N3CCCC(NC(=O)c4cccc(NC(C)=O)c4)C3)n[nH]2)cc1 (stereo not drawn)	-6%	28µM*	u	u
O=C(C[C@@H]1CCNC[C@@H]1Cc1cc(CSc2ccccc2)on1)NC1CCCCC1	-4%[70.6 µM]	i	100µM*	89µM*
COc1ccc(C)cc1Nc1nc(-c2ccc(OC)c(OC)c2)no1	-4%	u	u	u
CC1(C(=O)N2C[C@@H](Oc3ccccc3)C[C@H]2C(=O)N2CCOCC2)CCCCC1	0%	i	-24%	-9%
CNC(=O)CCn1ncc2cc(OCc3ccccc3-c3cncc(OC)c3)ccc21	-11%[70.6 µM]	22µM*	u	79µM*
